From PubChem BioAssay
Rab9 prom act: activates the Rab9 promoter; Huh7 Rab9 promoter-luciferase reporter, luminescence, 24 h; Potency, µM (series often up to 9.22 µM), for inactives: top-dose activation, negative = inhibition, actives largely listed as activators; hit rate 2.8% among 320,000; AID 485297; also: % of control where 0% means no effect; nearly all actives have a fitted effect of over 60% in size
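Promoter activation is measured as luciferase luminescence in Huh7 cells stably transfected with a Rab9 promoter–luciferase construct, following 24 h compound exposure at 37 °C and 10 min reagent incubation at ambient temperature.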
NPC1 promoter act: activators of NPC1 promoter; Huh7 NPC1 promoter luciferase reporter, 24 h; Potency, µM (titrated, usually from 9.22 µM), for the others: at the highest dose activation, most hits filed as activators; hit rate 2.4% among 320,000; AID 485313; also: % of control where 0% means no effect; nearly all actives have a fitted effect of over 60% in size
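Stably transfected Huh7 (NPC1 promoter→luciferase), 1500 cells/well in Opti-MEM + 10% FBS, 2 h settle, then compound 24 h at 37 °C. Luminescence after 10 min with Amplite reagent.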
FLuc modulator: firefly luciferase modulation, counter-screen for miR-21 project. Potency, µM (top dose mostly 57.5 µM), for the others: top-dose activity change, negative = inhibition, hits mostly inhibitors. P08659. purified FLuc, Km substrates, luminescence inhibition. hit rate 6.9% among 360,000;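 also: plate controls were vehicle for no effect and reference inhibitor for full effect; nearly all actives have a fitted effect of over 55% in size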
Target sequence (P08659 whole entry, looked up): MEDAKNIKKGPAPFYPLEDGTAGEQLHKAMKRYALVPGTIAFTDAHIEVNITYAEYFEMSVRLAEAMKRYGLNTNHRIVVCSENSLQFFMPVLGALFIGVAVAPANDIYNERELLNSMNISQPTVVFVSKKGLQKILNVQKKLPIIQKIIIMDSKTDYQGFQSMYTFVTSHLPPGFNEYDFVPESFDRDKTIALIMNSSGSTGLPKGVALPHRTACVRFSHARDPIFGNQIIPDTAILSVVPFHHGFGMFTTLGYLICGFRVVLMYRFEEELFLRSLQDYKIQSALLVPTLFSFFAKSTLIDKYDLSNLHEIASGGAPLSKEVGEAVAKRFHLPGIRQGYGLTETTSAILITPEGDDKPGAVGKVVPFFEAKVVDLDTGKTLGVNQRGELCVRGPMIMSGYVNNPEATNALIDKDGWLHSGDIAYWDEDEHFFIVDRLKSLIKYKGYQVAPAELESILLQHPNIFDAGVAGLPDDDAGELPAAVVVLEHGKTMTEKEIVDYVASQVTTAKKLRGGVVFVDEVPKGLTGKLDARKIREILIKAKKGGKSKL
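Purified P. pyralis luciferase (10nM final) with 10uM D-luciferin and 10uM ATP (Km levels) in 50mM Tris acetate pH 7.5, 10mM Mg acetate, 0.01% Tween-20, 0.05% BSA; qHTS 6-point titration, ~60 µM downward; luminescence read.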
SMN2 splice up: enhancers of SMN2 splice variant expression; AID 1458; Potency, µM (highest dose often 46.1 µM), for the others: at the highest dose activity change, positive = activation, most hits filed as activators; hit rate 2.8% among 210,000; HEK293 SMN2-luciferase splicing reporter, luminescence, 30-36 h; also: % of control where 0% means no effect; nearly all actives have a fitted effect of over 55% in size
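qHTS luciferase splicing reporter: luminescence rises when SMN2 exon 7 is included in transfected HEK293 cells. Compound exposure lasted 30-36 h at 37C, with 4.5 mM final sodium butyrate as control, followed by a ONE-Glo read.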
p53 reactivation: mutant p53 re-activation in reporter cells; H1299 p53-A138V BP100-luciferase reporter, luminescence, 24 h; Potency, µM (doses to about 92.2 µM), for inactives: at the highest dose activity change, positive = activation, actives largely listed as activators; hit rate 0.063% among 320,000; also: % of control where 0% means no effect; nearly all actives have a fitted effect of over 45% in size
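p53-null H1299 cells stably carrying temperature-sensitive p53-A138V and a BP100-luciferase reporter were pinned with compounds (4-point, 1:5 series) and held 24 hrs at 37 deg C. Luminescence was read 10 min after detection reagent.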
ELG1 genotox: inducers of genotoxicity in HEK293T ELG1-luciferase cells; HEK293T ELG1-luciferase reporter, luminescence, 16 h; Potency, µM (highest dose often 46 µM), inactives show at the highest dose activity change, positive = activation, usual class: activators; hit rate 1.3% among 330,000; also: % of control where 0% means no effect; nearly all actives have a fitted effect of over 60% in size
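Cells (2,000/well) expressing the ELG1-luciferase fusion are dosed by pin tool and kept 16 hr at 37 °C, 5% CO2. Signal comes from ONE-Glo luciferase reagent after 30 min at room temperature.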
* marks the source's active call; other numbers are inactive results; ? = inconclusive; / = not tested or not shown; [ ] = another dose, or the depositor's remark. In the library only some 7.3% were active in any assay of this set; here they are far more common. Calls follow the shape of the dose curve; as a rule, active = well fitted curve in the direction sought with a large enough effect; inconclusive = small, poorly fitted or top-dose-only effect, or another doubt; inactive = no such curve, though single readings can be large; an effect the other way counts as inactive or inconclusive. Potency is read from the fitted curve at half-maximal effect.

SMILES	Rab9 prom act	NPC1 promoter act	FLuc modulator	SMN2 splice up	p53 reactivation	ELG1 genotox
Oc1ccc(/C=N/Nc2ccc3ccccc3c2)c(O)c1	1%	9%	19µM*	7%	5%	19%
COc1ccc(C2OC3=C(Nc4cc(C)c(C)cc4N3)C2=O)cc1 (stereo unspecified)	2.8µM*	3.5µM*	?	/	?	?
CCOC(=O)c1cnn2c(N)c(C#N)cnc12	-2%	4%	7%	19%	4%	6%
O=C(Nc1nc2ccccc2[nH]1)c1cccs1	1.3µM*	1.3µM*	4.8µM*	3.5µM*	11%	?
COc1cc(/C=C2/N=C(c3ccccc3F)OC2=O)cc(Cl)c1OS(C)(=O)=O	-1%	-4%	8.5µM*	19%	-2%	-1%
COc1cc(/C(C)=N/Nc2ccc(C(=O)O)cc2)cc(OC)c1OC	?	?	?	16µM*	23%	?
CCCCN(C)CC(O)Cn1cc(/C=C/C(=O)c2ccc(OCC)cc2)c2ccccc21 (stereo unspecified)	-4%	-1%	17µM*	-83%	-12%	0%
C[C@@]12C=CC(=O)C=C1CCC1C3CC(O)[C@@](O)(C(=O)CO)[C@]3(C)CC(O)[C@]12F (stereo partly specified)	/	/	/	1%	/	/
Cn1c(COc2ccc(F)cc2)nc2ccccc21	3.5µM*	2.5µM*	13µM*	/	/	?
COc1ccccc1CCNC(=O)Cc1c(C)c2c(cc(C)c3c(C)coc32)oc1=O	/	/	-7%	-2%	/	/
CN(C)CCNc1nc2sc3c(c2c(=O)n1CCc1ccccc1)CCCCC3	-8%	-3%	-9%	/	3%	0%
CCOc1cc(/C=C2\COc3ccccc3C2=O)cc(Br)c1OCC(=O)N(C)C	3%	-16%	?	/	-22%	-10%
COc1ccccc1/C=C\C(=O)OC[C@@H]1CCCN2CCCC[C@H]12	/	/	/	2%	/	/
CCCCc1ccc(NC(=O)CSc2nnc(C)c(=O)n2N)cc1	2%	-3%	-17%	/	2%	1%
CCOc1ccc(CCNS(=O)(=O)c2c(C)nc3sc(C)cn3c2=O)cc1OCC	/	/	0%	/	/	/
O=C(O/N=C/C1=C(Cl)c2ccccc2CC1)c1ccc(F)cc1	-5%	-3%	6.7µM*	3%	-4%	-4%
COc1ccc2c(c1)CCC1C2CC[C@@]2(C)C1CC[C@@H]2NCCCCCCN1C(=O)C=CC1=O (stereo partly specified)	-3%[46.1 µM]	6%[46.1 µM]	/	-19%	/	/
COc1ccc(OC)c(CNC(=O)CCCn2nc(C)c3c(C)n(-c4ccc(C)cc4)nc3c2=O)c1	/	/	-15%	/	/	/
COc1cccc(C(c2nnnn2CC2CCCO2)N2CCN(C(=O)c3ccco3)CC2)c1OC (stereo unspecified)	-4%	2%	2%	5%	0%	5%
COc1ccc2cc(-c3cccnc3)ncc2c1	?	2.2µM*	3.8µM*	/	30%	?
COc1ccc(C(=O)Nc2nc3ccc(S(C)(=O)=O)cc3s2)cc1OC	-1%	2%	0%	/	2%	4%
COc1cccc(C(=O)Nc2nnc(Cc3ccc(OC)c(OC)c3)s2)c1	-2%	-2%	0%	/	1%	-4%
Cc1ccc(S(=O)(=O)N2CCC(N3CCC(C)CC3)CC2)cc1	-2%	-1%	0%	/	6%	1%
COc1cc(O)oc1C=Nc1ccccc1	14%	4%	-10%	-7%	4%	1%
CCOc1ccccc1NC(=O)Cn1c(=O)n(Cc2nc(C)no2)c(=O)c2ccccc21	/	/	0%	/	/	/
SMILES	Rab9 prom act	NPC1 promoter act	FLuc modulator	SMN2 splice up	p53 reactivation	ELG1 genotox
COc1ccccc1N1CCN(C(=O)c2cc3c(s2)CCC3)CC1	0%	1%	-3%	-15%	-6%	-2%
CC(=O)Nc1cccc(NC(=O)C2CC(=O)N(C3CCCCC3)C2)c1 (stereo unspecified)	0%	1%	-3%	/	17%	-1%
Cc1ccc(NC(=O)/C(Cl)=C\c2ccccc2)cc1	7%	-5%	0%	2%	9%	-5%
CN(C)c1ccc(C(=O)OCc2ccccc2)cc1	8%	12%	12µM*	-1%	?	23µM*
Brc1ccccc1-c1nc(-c2ccccc2)no1	3.5µM*	27%	0.95µM*	4µM*	?	?
COc1ccc(/C=C2/C(=O)ON=C2c2ccccc2)cc1OC	-8%	-6%	11µM*	7%	-6%	15%
Cn1c(NC(=O)CCC2CCCCC2)cc(=O)n(C)c1=O	1.4µM*	4µM*	5.4µM*	11µM*	?	3.3µM*
Cc1ccc(NC(=O)COC(=O)c2nn(-c3ccc(Cl)cc3)cc2O)cc1	/	/	/	/	?	11%
C=CCn1c(C)csc1=Nc1ccc(C(C)=O)cc1	?	?	19µM*	-17%	1%	?
COc1ccc(-c2nc3sc(CCNC(=O)C(=O)Nc4ccc(C)c(C)c4)c(C)n3n2)cc1	/	/	-5%	/	/	/
CCCCOC(=O)Nc1ccc(C)c(Cl)c1	2.8µM*	3.5µM*	6.7µM*	?	13%	?
CC1(C)CC(=O)C=C(c2cccc(O)c2)C1=O	1%	-1%	5%	/	-8%	4%
COc1ccc(/C=N/N2C(=N)SCC2=O)cc1	19%	?	3.4µM*	/	20%	?
CCN(CC)CCCNC(=O)c1cc(-c2ccc3c(c2)OCO3)on1	0%	0%	-10%	/	3%	4%
O=C(c1ccc2c(c1)OCCCO2)c1cccs1	2.2µM*	1.1µM*	6.7µM*	13µM*	28%	?
O=C(NCc1ccccc1F)C1CCN(c2nn3cc(-c4ccc(F)cc4)nc3s2)CC1	/	/	-3%	/	/	/
Cc1ccc(C2/C(=C(\O)c3cnn(-c4ccccc4)c3C)C(=O)C(=O)N2CCN(C)C)o1 (stereo unspecified)	?	?	-13%	-23%	-10%	0%
CCOCCCn1c(=N)c(C(=O)NC2CCCC2)cc2c(=O)n3cccc(C)c3nc21	/	/	1%	-6%	/	/
CCN1C(=O)c2ccccc2S(=O)c2ccc(C(=O)N3CCN(c4ccc(F)cc4)CC3)cc21 (stereo unspecified)	/	/	-5%	7%	/	/
Cc1nnc2ccc(-c3ccc(NS(=O)(=O)c4ccc(F)cc4F)cc3)nn12	-4%	-4%	0%	/	-7%	21µM*
COc1cc2oc(=O)c(CC(=O)N3CCCCC3)c(C)c2cc1Cl	/	/	1%	-2%	/	/
N#Cc1cc2c(nc1SCc1ccncc1)CCC2	?	?	?	11µM*	?	?
CC(=O)Nc1ccc(N(C(=O)Cn2nnc3ccccc32)C(C(=O)NCc2ccccc2)c2ccc(C)cc2)cc1 (stereo unspecified)	/	/	-7%	9%	/	/
Cn1c2ccccc2c2cc(/C=N/NC(=O)c3ccc(N)cc3)ccc21	12%	-2%	11µM*	/	-2%	-14%
c1ccc(-c2cn3c(n2)-c2ccccc2C3)cc1	0.56µM*	3.2µM*	0.43µM*	0.5µM*	38%	?
O=C(O)CCC(=O)Nc1cccc(-c2nc3ccccc3o2)c1	0%	1%	11µM*	/	?	0%
